HT1080-NT tox – kills 2HG-producing HT-1080-NT fibrosarcoma cells; HT-1080-NT fibrosarcoma viability, CellTiter-Glo ATP luminescence, 48 h; Potency, µM (top dose mostly 46.1 µM), without a hit: at the top dose activity, negative = less viability, hits mostly cytotoxic; hit rate 1.6% among 360,000; AID 686970;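 also: NT is the 2HG producing partner of a matched IDH1 knockdown line; potency is read from the fitted curve at half-maximal effect; 0% = DMSO-treated cells and -100% = media-only wells without cells; nearly all actives have a fitted effect of over 55% in size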
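A 48-hour cytotoxicity screen used HT-1080-NT cells plated 2 hours before compound delivery. ATP-based CellTiter-Glo luminescence measured viability, normalized to DMSO and no-cell controls.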
IL1B secr inh – inflammasome signaling inhibition, IL-1 beta readout; activity change, % at 57.5 µM; THP-1 LPS/ATP IL-1B secretion, AlphaLISA, 16 h; hits give low values; hit rate 4.7% among 360,000; in the data active = activity change below about -50%; inconclusive = mostly about -30% to -49%
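THP-1 cells pretreated 1 hr with compounds (up to 57.5 uM final), then stimulated with LPS (250 ng/mL final) plus ATP (1.25 mM final); secreted IL-1B measured by AlphaLISA after 16 hr, decreased signal indicating inhibition.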
ELG1 DNA repair – blocks ELG1-dependent DNA repair in HEK293T cells | hit rate 2.3% among 330,000 | HEK293T ELG1-luciferase reporter, luminescence, 16 h; DNA damage induced by 5-fluorouridine | Potency, µM (highest dose often 46.1 µM), for inactives: top-dose activity change, negative = inhibition, most hits filed as inhibitors; also: potency is read from the fitted curve at half-maximal effect; nearly all actives have a fitted effect of over 55% in size
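DMSO vehicle served as the neutral condition. Each well held 2,000 cells given 5-fluorouridine plus compound; after 16 hr at 37 °C/5% CO2, ONE-Glo was added and luciferase measured 30 min later.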
HT1080 IDH1KD tx – kills HT-1080 cells with IDH1 knockdown | HT-1080 IDH1 knockdown viability, ATP luminescence, 48 h | hit rate 2% among 360,000 | Potency, µM (highest dose often 46.1 µM), for the others: top-dose activity, negative = toxicity, most hits filed as cytotoxic;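 also: potency is read from the fitted curve at half-maximal effect; 0% = DMSO wells and -100% = cell-free medium wells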
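Using the IDH1-knockdown HT-1080 line run in the same batch and compound series as the NT line, viability after 48 h at 37 °C was determined by CellTiter-Glo luminescence and expressed as % activity.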
TDP1 cell noCPT – qHTS for Inhibitors of human tyrosyl-DNA phosphodiesterase 1 (TDP1): qHTS in cells in absence of CPT; DT40 Tdp1-/- hTDP1 cells, no CPT, ATP luminescence, 48 h; hit rate 15% among 420,000; Potency, µM (highest dose often 46.2 µM), without a hit: at the top dose activity change, negative = growth inhibition, most hits filed as inhibitors; also: potency is read from the fitted curve at half-maximal effect; nearly all actives have a fitted effect of over 55% in size
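Growth kinetics read by CellTiter-Glo luminescence after ≥48 hr at 37 °C. Cells: DT40 Tdp1-/- stably carrying human TDP1, 400 per well, compound exposure in the absence of CPT (DMSO vehicle).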
TDP1 cell CPT – DT40-hTDP1 cell growth loss with CPT | Potency, µM (doses to about 46.2 µM), for inactives: at the highest dose activity change, negative = growth inhibition, most hits filed as inhibitors | AID 686979 | hit rate 12% among 420,000 | chicken DT40 Tdp1-/-;hTDP1 cells + 20 nM CPT, ATP luminescence, 48 h; also: potency is read from the fitted curve at half-maximal effect; nearly all actives have a fitted effect of over 55% in size
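Cell growth measured by CellTiter-Glo luminescence after a minimum 48 h, 37 C compound exposure with 20 nM CPT in Tdp1-knockout DT40 cells stably expressing hTDP1, seeded 400/well; qHTS titration format.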
Numbers without * were called inactive; [ ] = dose if it differs, or a comment. Rows were chosen to be rich in hits. Some 19% of all compounds tested hit in one or more screens of this group. Unless noted, calls follow the shape of the dose curve; as a rule, active = well fitted curve in the direction sought with a large enough effect; inconclusive = small, poorly fitted or top-dose-only effect, or another doubt; inactive = no such curve, though single readings can be large; an effect the other way counts as inactive or inconclusive. Unless noted, % is scaled to controls: 0 for no effect and ±100 for the full control effect.

Screening Cc1ccc(N(CC(O)Cn2c3ccccc3c3ccccc32)S(C)(=O)=O)c(C)c1 (stereo unspecified) returned HT1080-NT tox 18µM*, IL1B secr inh -72*, ELG1 DNA repair -8%, HT1080 IDH1KD tx inconclusive, TDP1 cell noCPT inconclusive and TDP1 cell CPT inconclusive.
`NC(=O)c1ccsc1NC(=O)c1ccc(S(=O)(=O)N2CCCc3ccccc32)cc1` gave HT1080-NT tox -19%, IL1B secr inh 0, ELG1 DNA repair 21µM*, HT1080 IDH1KD tx -20%, TDP1 cell noCPT 18µM* and TDP1 cell CPT 16µM*.
Screening Cc1noc(C)c1C(=O)N1CCC[C@@]2(CCN(C(=O)Nc3ccccc3)C2)C1 returned TDP1 cell noCPT 6% and TDP1 cell CPT inconclusive.
For O=c1c2c(ncn2C2CCCC2)n(Cc2ccccc2)c(=O)n1CCOc1ccccc1 the results were HT1080-NT tox 11%, IL1B secr inh -6, ELG1 DNA repair inconclusive, HT1080 IDH1KD tx 2%, TDP1 cell noCPT -14% and TDP1 cell CPT -7%.
Screening O=C(CCCc1ccccc1)N1CCN(c2ccc([N+](=O)[O-])cc2)CC1 returned HT1080-NT tox -14%, IL1B secr inh -2, ELG1 DNA repair -11%, HT1080 IDH1KD tx 2%[9.24 µM], TDP1 cell noCPT 18µM* and TDP1 cell CPT 18µM*.
For CSCCC(NC(=O)c1ccccc1C)C(=O)O (stereo unspecified) the results were HT1080-NT tox 12%, IL1B secr inh -3, ELG1 DNA repair 3%, HT1080 IDH1KD tx 9%, TDP1 cell noCPT 4% and TDP1 cell CPT 9%.
`O=C1COc2ccc(C(=O)CSc3nnc(Cc4cccs4)n3-c3ccc(Cl)cc3)cc2N1` gave HT1080-NT tox 9%[9.24 µM], IL1B secr inh 0, ELG1 DNA repair inconclusive, HT1080 IDH1KD tx inconclusive, TDP1 cell noCPT 18µM* and TDP1 cell CPT 18µM*.
Screening COc1cc(C(=O)NNC(=O)c2ccc(NC(C)=O)cc2)cc(OC)c1OC returned HT1080-NT tox 27%, IL1B secr inh -8, ELG1 DNA repair -5%, HT1080 IDH1KD tx 16%, TDP1 cell noCPT -14% and TDP1 cell CPT -9%.
`CC1CCCN(C(=O)Cn2c(=O)n(CC3CCC(C(=O)NC(C)C)CC3)c(=O)c3sccc32)C1` (stereo unspecified) gave TDP1 cell noCPT -18% and TDP1 cell CPT -29%.
CCCCNC(=O)c1cc(-c2ccc(OC)cc2)nc2n[nH]c(-c3cccc([N+](=O)[O-])c3)c12 was read as TDP1 cell noCPT 18µM* and TDP1 cell CPT 21µM*.
CCN(Cc1ccccc1)C(=O)CCc1c(C)nc2c(c(C)nn2-c2ccc(C)c(C)c2)c1C was read as TDP1 cell noCPT 15% and TDP1 cell CPT 4%.
Screening CCOc1ccc(Cl)cc1S(=O)(=O)n1cnc2ccccc21 returned HT1080-NT tox 11µM*, IL1B secr inh 16, ELG1 DNA repair -17%, HT1080 IDH1KD tx 11µM*, TDP1 cell noCPT 4.5µM* and TDP1 cell CPT 6.3µM*.
`COc1ccc(O)c(/C=N/NC(=O)c2ccc(CSc3nc(C)cc(C)n3)cc2)c1` gave HT1080-NT tox inconclusive, IL1B secr inh 59, ELG1 DNA repair inconclusive, HT1080 IDH1KD tx inconclusive, TDP1 cell noCPT 2.9µM* and TDP1 cell CPT 4.6µM*.
`O=C/C=C/c1c(-c2ccccc2)cc2oc3ccccc3cc1-2` gave HT1080-NT tox -29%, IL1B secr inh -99*, ELG1 DNA repair -2%, HT1080 IDH1KD tx 21µM*, TDP1 cell noCPT 18µM* and TDP1 cell CPT inconclusive.
CC(C)C[C@H]1CN=C(N(C)C)N1CCc1cccc(F)c1 was read as HT1080-NT tox 0%, IL1B secr inh -15, ELG1 DNA repair 3%, HT1080 IDH1KD tx -2%, TDP1 cell noCPT -29% and TDP1 cell CPT -28%.
For Cc1ccc(N2CCN(C(CCc3ccccc3)C(=O)Nc3c(C)cccc3C)CC2)cc1 (stereo unspecified) the results were HT1080-NT tox 0%, IL1B secr inh -14, HT1080 IDH1KD tx -9%, TDP1 cell noCPT 15µM* and TDP1 cell CPT inconclusive.
For CCOc1ncnc2c1[nH]c1ccccc12 the results were HT1080-NT tox -21%, IL1B secr inh inconclusive, ELG1 DNA repair inconclusive, HT1080 IDH1KD tx -17%, TDP1 cell noCPT inconclusive and TDP1 cell CPT inconclusive.
Cc1cc(C)n(CC(=O)N2CCCC(N3CCN(c4ccc(F)cc4)CC3)C2)n1 (stereo unspecified) was read as HT1080-NT tox 0%, IL1B secr inh -1, ELG1 DNA repair 1%, HT1080 IDH1KD tx -3%, TDP1 cell noCPT 0% and TDP1 cell CPT -14%.
COc1cccc2cc(-c3csc(CCn4nc(C)cc4C)n3)c(=O)oc12 was read as HT1080-NT tox -7%, IL1B secr inh -5, ELG1 DNA repair -10%, HT1080 IDH1KD tx -12%, TDP1 cell noCPT 23µM* and TDP1 cell CPT inconclusive.
CCc1ccc2nc(N(CCN(CC)CC)C(=O)c3ccco3)sc2c1 was read as TDP1 cell noCPT inconclusive and TDP1 cell CPT 21µM*.
`CCCCCCCCN1[C@@H](CC(=O)OC)c2cc(C(F)(F)F)ccc2S1(=O)=O` gave HT1080-NT tox -1%, IL1B secr inh 30, HT1080 IDH1KD tx -2%, TDP1 cell noCPT inconclusive and TDP1 cell CPT inconclusive.
`Cc1cc(C)cc(N(C(=O)c2nsc(Cl)c2Cl)C(C(=O)NC2CCCC2)c2ccc(O)cc2)c1` (stereo unspecified) gave HT1080-NT tox -18%, IL1B secr inh -80*, ELG1 DNA repair -28%, HT1080 IDH1KD tx inconclusive, TDP1 cell noCPT inconclusive and TDP1 cell CPT -80%.
`O=C(c1ccccc1)N1CCN=C1SCc1ccc([N+](=O)[O-])cc1` gave HT1080-NT tox -2%, IL1B secr inh -8, ELG1 DNA repair -11%, HT1080 IDH1KD tx -9%, TDP1 cell noCPT inconclusive and TDP1 cell CPT inconclusive.
For CN1C(=O)C2(C(C#N)=C(N)Oc3n[nH]c(-c4ccc(Cl)cc4)c32)c2ccccc21 (stereo unspecified) the results were HT1080-NT tox -18%, IL1B secr inh -24, ELG1 DNA repair -3%, HT1080 IDH1KD tx -3%, TDP1 cell noCPT -24% and TDP1 cell CPT -18%.
Screening CCC1NC(=O)c2cc3ccccc3cc2-n2c1nc1cc(C)cc(C)c1c2=O (stereo unspecified) returned HT1080-NT tox -1%, IL1B secr inh 15, HT1080 IDH1KD tx -5%, TDP1 cell noCPT 4.1µM* and TDP1 cell CPT 18µM*.
Screening C=CCC[C@H](Cc1ccc(F)cc1)C(=O)OC[C@@H](C)NC(=O)[C@H](CC=C)CC(=O)NCCO returned HT1080-NT tox 18%, IL1B secr inh 0, ELG1 DNA repair 18%, HT1080 IDH1KD tx 11%, TDP1 cell noCPT inconclusive and TDP1 cell CPT -23%.
